Experimental data taken from PubChem BioAssay AID1159580 (chemical genetic matrix, 2015).
Among all 5,500 compounds or so, about 2,000 (36%) were called active. Another 18% or so got no clear call; they are omitted. No stated cut-off is given here; in the data, active means normalized growth mostly below about 0.91 (no sharp cut-off); inconclusive means no clear call, values can overlap the other calls; inactive means mostly above about 0.92. The list shows a part of the results.

Assay: chemical genetic growth profiling, strain panel (AID 1159580);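 further: tested at 20 µM; growth read once vehicle control cultures reached saturation at 30 °C; 1 = growth at the plate median or of vehicle wells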
Conditions: growth OD

Measured: normalized growth

COC(=O)[C@@H]1C(O)CC[C@H]2CN3CCc4c([nH]c5ccccc45)[C@@H]3C[C@@H]21 (some centres not stated)
inactive: S. cerevisiae deletion strains, locus YJR075W, strain HOC1, stronger effect = lower value 0.993 | S. cerevisiae deletion strains, locus YKL009W, strain mrt4, stronger effect = lower value 0.968 | S. cerevisiae deletion strains, locus YKL068W, stronger effect = lower value 0.982 | S. cerevisiae deletion strains, locus YKL085W, strain MDH1 (second series), stronger effect = lower value 0.982 | S. cerevisiae deletion strains, locus YKL085W, strain MDH1, stronger effect = lower value 0.982 | S. cerevisiae deletion strains, locus YKL160W, strain elf1, stronger effect = lower value 1.01 | S. cerevisiae deletion strains, locus YKL190W, strain CNB1, stronger effect = lower value 0.994 | S. cerevisiae deletion strains, locus YKR001C, strain vps1, stronger effect = lower value 0.979 | S. cerevisiae deletion strains, locus YKR026C, strain gcn3, stronger effect = lower value 1.01 | S. cerevisiae deletion strains, locus YKR091W, strain srl3, stronger effect = lower value 1.02 | S. cerevisiae deletion strains, locus YLL001W, strain dnm1, stronger effect = lower value 1.02 | S. cerevisiae deletion strains, locus YLL026W, stronger effect = lower value 1.01 | S. cerevisiae deletion strains, locus YLL041C, strain sdh2, stronger effect = lower value 1.02 | S. cerevisiae deletion strains, locus YLR027C, strain aat2, stronger effect = lower value 1.01 | S. cerevisiae deletion strains, locus YLR039C, strain RIC1, stronger effect = lower value 0.977 | S. cerevisiae deletion strains, locus YLR058C, strain SHM2, stronger effect = lower value 0.988 | S. cerevisiae deletion strains, locus YLR102C, strain apc9, stronger effect = lower value 0.995 | S. cerevisiae deletion strains, locus YLR113W, strain HOG1, stronger effect = lower value 1 | S. cerevisiae deletion strains, locus YLR221C, strain rsa3, stronger effect = lower value 1 | S. cerevisiae deletion strains, locus YLR258W, strain gsy2, stronger effect = lower value 1.01 | S. cerevisiae deletion strains, locus YLR262C, strain YPT6 (second series), stronger effect = lower value 1 | S. cerevisiae deletion strains, locus YLR262C, strain YPT6, stronger effect = lower value 0.962 | S. cerevisiae deletion strains, locus YLR268W, strain sec22, stronger effect = lower value 1.01 | S. cerevisiae deletion strains, locus YLR320W, strain mms22, stronger effect = lower value 1.01 | S. cerevisiae deletion strains, locus YLR330W, strain CHS5, stronger effect = lower value 0.996 | S. cerevisiae deletion strains, locus YLR342W, strain FKS1 (second series), stronger effect = lower value 0.978 | S. cerevisiae deletion strains, locus YLR342W, strain FKS1, stronger effect = lower value 1.01 | S. cerevisiae deletion strains, locus YLR357W, strain rsc2, stronger effect = lower value 1.01 | S. cerevisiae deletion strains, locus YLR370C, strain arc18, stronger effect = lower value 1.02 | S. cerevisiae deletion strains, locus YLR371W, strain rom2, stronger effect = lower value 0.976 | S. cerevisiae deletion strains, locus YLR384C, strain iki3, stronger effect = lower value 1.02 | S. cerevisiae deletion strains, locus YLR418C, strain cdc73, stronger effect = lower value 1.05 | S. cerevisiae deletion strains, locus YML016C, strain PPZ1, stronger effect = lower value 0.983 | S. cerevisiae deletion strains, locus YML032C, strain rad52, stronger effect = lower value 0.971 | S. cerevisiae deletion strains, locus YML120C, strain ndi1, stronger effect = lower value 1.02 | S. cerevisiae deletion strains, locus YML124C, strain tub3, stronger effect = lower value 0.991 | S. cerevisiae deletion strains, locus YMR058W, strain fet3, stronger effect = lower value 1.01 | S. cerevisiae deletion strains, locus YMR078C, strain ctf18, stronger effect = lower value 0.988 | S. cerevisiae deletion strains, locus YMR125W, strain sto1, stronger effect = lower value 1 | S. cerevisiae deletion strains, locus YMR129W, stronger effect = lower value 1.01 | S. cerevisiae deletion strains, locus YMR205C, strain PFK2, stronger effect = lower value 1.03 | S. cerevisiae deletion strains, locus YMR223W, strain ubp8, stronger effect = lower value 0.97 | S. cerevisiae deletion strains, locus YMR231W, strain pep5, stronger effect = lower value 1.01 | S. cerevisiae deletion strains, locus YMR263W, strain SAP30, stronger effect = lower value 0.995 | S. cerevisiae deletion strains, locus YMR307W, strain GAS1, stronger effect = lower value 1 | S. cerevisiae deletion strains, locus YNL067W, strain RPL9B, stronger effect = lower value 1.01 | S. cerevisiae deletion strains, locus YNL071W, strain lat1, stronger effect = lower value 1.02 | S. cerevisiae deletion strains, locus YNL128W, strain TEP1, stronger effect = lower value 1 | S. cerevisiae deletion strains, locus YNL153C, strain GIM3, stronger effect = lower value 1.01 | S. cerevisiae deletion strains, locus YNL183C, strain NPR1, stronger effect = lower value 0.973 | S. cerevisiae deletion strains, locus YNL209W, strain ssb2, stronger effect = lower value 1.01 | S. cerevisiae deletion strains, locus YNL233W, strain BNI4, stronger effect = lower value 1.01 | S. cerevisiae deletion strains, locus YNL248C, strain rpa49, stronger effect = lower value 1.01 | S. cerevisiae deletion strains, locus YNL250W, strain rad50, stronger effect = lower value 0.975 | S. cerevisiae deletion strains, locus YNL271C, strain bni1, stronger effect = lower value 0.987 | S. cerevisiae deletion strains, locus YNL298W, strain CLA4, stronger effect = lower value 0.975 | S. cerevisiae deletion strains, locus YNL307C, strain MCK1, stronger effect = lower value 0.996 | S. cerevisiae deletion strains, locus YNL322C, strain KRE1 (second series), stronger effect = lower value 1.01 | S. cerevisiae deletion strains, locus YNL322C, strain KRE1, stronger effect = lower value 0.99 | S. cerevisiae deletion strains, locus YNR049C, strain mso1, stronger effect = lower value 1.01 | S. cerevisiae deletion strains, locus YNR052C, strain pop2, stronger effect = lower value 0.989 | S. cerevisiae deletion strains, locus YOL006C, strain TOP1, stronger effect = lower value 1.01 | S. cerevisiae deletion strains, locus YOL012C, strain htz1 0.815 | S. cerevisiae deletion strains, locus YOL147C, strain pex11, stronger effect = lower value 0.99 | S. cerevisiae deletion strains, locus YOR001W, strain rrp6, stronger effect = lower value 1.02 | S. cerevisiae deletion strains, locus YOR061W, strain CKA2, stronger effect = lower value 0.996 | S. cerevisiae deletion strains, locus YOR069W, strain VPS5, stronger effect = lower value 0.992 | S. cerevisiae deletion strains, locus YOR070C, strain gyp1, stronger effect = lower value 1.02 | S. cerevisiae deletion strains, locus YOR080W, strain dia2, stronger effect = lower value 1.01 | S. cerevisiae deletion strains, locus YOR083W, strain WHI5, stronger effect = lower value 1 | S. cerevisiae deletion strains, locus YOR106W, strain vam3, stronger effect = lower value 0.997 | S. cerevisiae deletion strains, locus YOR136W, strain idh2, stronger effect = lower value 0.99 | S. cerevisiae deletion strains, locus YOR144C, strain elg1, stronger effect = lower value 0.983 | S. cerevisiae deletion strains, locus YOR184W, strain ser1, stronger effect = lower value 0.981 | S. cerevisiae deletion strains, locus YOR231W, strain MKK1, stronger effect = lower value 1.02 | S. cerevisiae deletion strains, locus YOR265W, strain rbl2, stronger effect = lower value 0.998 | S. cerevisiae deletion strains, locus YOR270C, strain vph1, stronger effect = lower value 1 | S. cerevisiae deletion strains, locus YOR290C, strain snf2, stronger effect = lower value 0.971 | S. cerevisiae deletion strains, locus YOR316C, strain cot1, stronger effect = lower value 0.981 | S. cerevisiae deletion strains, locus YPL051W, strain arl3, stronger effect = lower value 0.995 | S. cerevisiae deletion strains, locus YPL055C, strain LGE1, stronger effect = lower value 1.01 | S. cerevisiae deletion strains, locus YPL078C, strain atp4, stronger effect = lower value 1.03 | S. cerevisiae deletion strains, locus YPL106C, strain sse1, stronger effect = lower value 1 | S. cerevisiae deletion strains, locus YPL240C, strain hsp82, stronger effect = lower value 1.01 | S. cerevisiae deletion strains, locus YPL241C, strain CIN2, stronger effect = lower value 0.99 | S. cerevisiae deletion strains, locus YPL256C, strain CLN2, stronger effect = lower value 1 | S. cerevisiae deletion strains, locus YPR119W, strain clb2, stronger effect = lower value 0.994 | S. cerevisiae deletion strains, locus YPR141C, strain kar3, stronger effect = lower value 0.981 | S. cerevisiae deletion strains, locus YPR163C, strain tif3, stronger effect = lower value 0.988 | S. cerevisiae deletion strains, locus YPR167C, strain met16, stronger effect = lower value 0.994 | S. cerevisiae deletion strains, strain wtn01, stronger effect = lower value 0.995 | S. cerevisiae strains, strain wild type, stronger effect = lower value 0.998
